The results in this text go back to PubChem BioAssay AID686964 (The Scripps Research Institute Molecular Screening Center, 2013).

SMILES strings stand for the structures. About 1,100 (0.3%) of roughly 370,000 compounds were called active. Shown is part of a subset that was picked to be rich in actives. Unmarked numbers belong to inactive results. No stated cut-off is given here; in the data, active means inhibition above about 13%; inactive means the rest.

Methyl-CpG-binding domain protein 2 (Homo sapiens), sequence (Q9UBB5 whole entry, looked up, the tested form may be a part): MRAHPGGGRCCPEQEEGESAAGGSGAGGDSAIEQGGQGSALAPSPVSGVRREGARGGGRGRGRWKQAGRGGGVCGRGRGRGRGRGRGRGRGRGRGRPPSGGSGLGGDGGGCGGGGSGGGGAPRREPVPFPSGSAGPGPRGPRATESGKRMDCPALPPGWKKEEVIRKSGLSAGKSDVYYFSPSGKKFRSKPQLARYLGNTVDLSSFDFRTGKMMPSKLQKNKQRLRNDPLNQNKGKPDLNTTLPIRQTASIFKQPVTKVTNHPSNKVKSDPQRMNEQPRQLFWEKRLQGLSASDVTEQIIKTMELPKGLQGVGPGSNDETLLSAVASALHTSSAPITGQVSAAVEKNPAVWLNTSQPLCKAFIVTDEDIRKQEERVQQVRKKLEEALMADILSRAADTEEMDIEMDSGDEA

The assay addresses Methyl-CpG-binding domain protein 2 (Homo sapiens) (UniProt Q9UBB5). The experiment in a line: MBD2-DBD methyl-oligonucleotide interaction blockers – biochemical, TR-FRET, DNA-binding domain, human, primary screen (AID 686964). As to conditions: MBD2 binding to methylated oligonucleotide, at 4.4 µM, stronger effect = higher value. For orientation: In TR-FRET formats the signal depends on donor and acceptor labels being close together.
As to `O=C(c1c[nH]c2ccccc12)N1CCC(Oc2cccnc2)CC1`, the inhibition was -6.13%.

Take `COc1ccc(CSc2nnc(-c3cccc(C)c3)n2C)cc1`: the inhibition was 0%.

Regarding `CCSc1ccccc1C(=O)NCc1ccc(OC)cc1`, the inhibition is -9.91%.

Take `CCOC(=O)C1C(=O)NCC1c1ccccc1` (stereo not given): the inhibition was -0.38%.

`COC(=O)C[C@@H]1CC[C@@H]2[C@@H](COc3ccc(NC(=O)Nc4ccc(F)c(F)c4)cc3C(=O)N2C)O1`: the inhibition is -6.09%.

On to `COc1ccc(Cn2cc(COC(=O)N(C)Cc3ccccc3)nn2)cc1`, for which the inhibition was 1.89%.

With `O=C1C(=O)N(Cc2ccc(-c3ccsc3)cc2)c2ccc(OC(F)(F)F)cc21`, the inhibition was -3.46%.

As for `O=C1CC[C@@]23CCCN2C(=O)CCC[C@H]3[C@H]1Cc1ccccc1`, the inhibition was 1.8%.

Regarding `CSc1ccc(CNCCN2CCOCC2)cc1`, the inhibition is 2.47%.

`CS(=O)(=O)N(C(=O)NC(=O)NC1CCS(=O)(=O)C1)C1CCCCC1` (stereo not given): the inhibition was 0.13%.

In the case of `COc1ccc(-n2c(C)cc(C(=O)CSc3nnc(-c4cccs4)o3)c2C)cc1`, the inhibition was 15.1% (active).

In the case of `CCOc1ccc(NC(=O)c2cc(C)nc3ccccc23)cc1`, the inhibition was 16.2% (active).

As for `CCc1ccccc1NC(=O)CN(c1ccc(OC)cc1OC)S(=O)(=O)c1ccccc1[N+](=O)[O-]`, the inhibition is 2.54%.

With `CN1C(=O)CN2CCc3ccccc3C2c2cc(Cl)ccc21` (stereo not given), the inhibition was -5.25%.

In the case of `CCC(C)n1[nH]c(=O)c2c(C)cc(C)nc21` (stereo not given), the inhibition was -4.79%.

For the molecule `CC(OC(=O)CCC(=O)c1ccccc1)C(=O)Nc1ccc(F)cc1` (stereo not given), the inhibition is -0.7%.

Consider `CC(C)Oc1ccc(C2NC(=O)NC2=O)cc1` (stereo not given), for which the inhibition was 15.2% (active).

Turning to `CC(C)c1nc(CNC(=O)CC2C(=O)NCCN2Cc2cccc(F)c2F)cs1` (stereo not given), the inhibition was 24.3% (active).

For the molecule `CCc1c(-c2ccc(F)cc2)ncn1Cc1cccc(-c2ccccc2)c1`, the inhibition was 1.61%.

Consider `CO/N=C(/CS(=O)(=O)c1ccc(Br)cc1)c1ccc(OC)cc1`, for which the inhibition is 14% (active).

Regarding `COCCNC(=S)c1ccc(OC)cc1`, the inhibition was 0.26%.

As to `O=C(C[C@H]1C(=O)N(c2ccc(F)c(F)c2)C[C@@H]1Cc1ccccc1)Nc1ccccc1`, the inhibition is 5.88%.

For `COc1ccc(CNC(=O)c2cc(C(=O)C3CC3)c[nH]2)cc1`, the inhibition was 1.85%.

For the molecule `CCN1CCN(C(=O)N(Cc2ccc(Cl)cc2)S(=O)(=O)c2ccc(C)cc2)CC1`, the inhibition was 2.19%.

Regarding `O=C(Nc1cc(Cl)cc(Cl)c1)OCCN1CCCC12CCC(c1ccccc1)CC2` (stereo not given), the inhibition is -4.82%.

A word on the inhibition: it is the drop in the measured response relative to a control, in per cent.
